# Experimental data as given in PMC8384837, “Expanding the binding specificity for RNA recognition by a PUF domain”.
# Positions count from the first letter of the chain named.
# Tests used:
# Experiment in all cases: yeast three-hybrid, YBZ-1, SC-Leu-His + 0.5 mM 3-AT, 4 days
# Settings in all cases: tags: N-Gal4 AD-HA kept; label: inside an RPR1-promoter hybrid RNA with tandem MS2 sites; ssRNA
# [1] = target: PUM1 PUF domain R5-SQG (Homo sapiens, UniProt Q14671 828-1176, C1007S;R1008Q;Q1011G)
# How it was run: (§1)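 Sequencing with Illumina followed PCR amplification of the repeat regions from transformants grown four days on SC-Leu (input) or SC-Leu-His + 0.5 mM 3-AT (selection). The transformants were strain YBZ-1 with a LexA–MS2 coat fusion and a HIS3 reporter, carrying Pumilio-1 PUF domain libraries and matching RNA elements. The interaction score is the log change in variant frequency from input to selection, computed in log2 with a pseudocount of 1 for absent variants.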
# [2] = target: PUM1 PUF domain R5-GSR (Homo sapiens, UniProt Q14671 828-1176, C1007G;R1008S;Q1011R)
# How it was run: as §1
# [3] = target: PUM1 PUF domain R5-ERF (Homo sapiens, UniProt Q14671 828-1176, C1007E;Q1011F)
# How it was run: as §1
# [4] = target: PUM1 PUF domain R5-KRG (Homo sapiens, UniProt Q14671 828-1176, C1007K;Q1011G)
# How it was run: as §1
# [5] = target: PUM1 PUF domain R5-GKE (Homo sapiens, UniProt Q14671 828-1176, C1007G;R1008K;Q1011E)
# How it was run: as §1
# [6] = target: PUM1 PUF domain R5-SMG (Homo sapiens, UniProt Q14671 828-1176, C1007S;R1008M;Q1011G)
# How it was run: as §1
# [7] = target: PUM1 PUF domain R3-TIE (Homo sapiens, UniProt Q14671 828-1176, C935T;R936I;Q939E)
# How it was run: as §1
# [8] = target: PUM1 PUF domain R4-PFY (Homo sapiens, UniProt Q14671 828-1176, N971P;H972F;Q975Y)
# How it was run: as §1
# [9] = target: PUM1 PUF domain R4-WSY (Homo sapiens, UniProt Q14671 828-1176, N971W;H972S;Q975Y)
# How it was run: as §1
# [10] = target: PUM1 PUF domain R4-DWC (Homo sapiens, UniProt Q14671 828-1176, N971D;H972W;Q975C)
# How it was run: as §1
# [11] = target: PUM1 PUF domain R7-RGK (Homo sapiens, UniProt Q14671 828-1176, S1079R;N1080G;E1083K)
# How it was run: as §1
# [12] = target: PUM1 PUF domain R7-LFG (Homo sapiens, UniProt Q14671 828-1176, S1079L;N1080F;E1083G)
# How it was run: as §1
# [13] = target: PUM1 PUF domain R8-RYP (Homo sapiens, UniProt Q14671 828-1176, N1122R;Q1126P)
# How it was run: as §1
# [14] = target: PUM1 PUF domain R5-AYF (Homo sapiens, UniProt Q14671 828-1176, C1007A;R1008Y;Q1011F)
# How it was run: as §1
# [15] = target: T1, PUM1 PUF domain R6-IYK (Homo sapiens, UniProt Q14671 828-1176, N1043I;Q1047K)
# T1 sequence: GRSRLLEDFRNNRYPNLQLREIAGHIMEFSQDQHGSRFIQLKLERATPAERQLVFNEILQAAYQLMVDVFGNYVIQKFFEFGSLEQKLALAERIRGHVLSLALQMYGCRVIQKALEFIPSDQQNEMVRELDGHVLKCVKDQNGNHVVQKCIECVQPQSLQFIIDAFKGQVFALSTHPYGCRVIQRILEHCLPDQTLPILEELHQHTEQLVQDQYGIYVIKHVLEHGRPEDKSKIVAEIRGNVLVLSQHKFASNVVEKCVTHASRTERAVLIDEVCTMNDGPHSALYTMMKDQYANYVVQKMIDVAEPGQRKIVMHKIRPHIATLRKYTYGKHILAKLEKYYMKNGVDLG
# How it was run: as §1
# [16] = target: T2, PUM1 PUF domain R6-GFK (Homo sapiens, UniProt Q14671 828-1176, N1043G;Y1044F;Q1047K)
# T2 sequence: T1 sequence with I216G, Y217F
# How it was run: as §1
# [17] = target: PUM1 PUF domain R5-AGD (Homo sapiens, UniProt Q14671 828-1176, C1007A;R1008G;Q1011D)
# How it was run: as §1
# [18] = target: T3, PUM1 PUF domain R6-CWS (Homo sapiens, UniProt Q14671 828-1176, N1043C;Y1044W;Q1047S)
# T3 sequence: T1 sequence with I216C, Y217W, K220S
# How it was run: as §1
sequence,measurement,setting,value
GGCUAGAACUAGUGGAUCCCCCGGCGCCCGGCGGCUCGAGCCCGGGUAAGUGUUAAUAGUCUGCAUGCCGCCGGGCGCCAUGCCUGCAGGUCGACUCUAGAAAACAUG,binding signal,[1],0.27 log2 enrichment (interaction score)
same,binding signal,[2],3.01 log2 enrichment (interaction score)
same,binding signal,[3],3.92 log2 enrichment (interaction score)
same,binding signal,[4],4.3 log2 enrichment (interaction score)
same,binding signal,[5],2.85 log2 enrichment (interaction score)
same,binding signal,[6],0.67 log2 enrichment (interaction score)
GGCUAGAACUAGUGGAUCCCCCGGCGCCCGGCGGCUCGAGCCCGGGUAAGUGUAAGUAGUCUGCAUGCCGCCGGGCGCCAUGCCUGCAGGUCGACUCUAGAAAACAUG,binding signal,[7],4.39 log2 enrichment (interaction score)
GGCUAGAACUAGUGGAUCCCCCGGCGCCCGGCGGCUCGAGCCCGGGUAAGUGUAUAUAGUCUGCAUGCCGCCGGGCGCCAUGCCUGCAGGUCGACUCUAGAAAACAUG,binding signal,[8],3.71 log2 enrichment (interaction score)
same,binding signal,[9],3.41 log2 enrichment (interaction score)
same,binding signal,[10],2.64 log2 enrichment (interaction score)
GGCUAGAACUAGUGGAUCCCCCGGCGCCCGGCGGCUCGAGCCCGGGUAAGUUUAAAUAGUCUGCAUGCCGCCGGGCGCCAUGCCUGCAGGUCGACUCUAGAAAACAUG,binding signal,[11],6.69 log2 enrichment (interaction score)
same,binding signal,[12],4.82 log2 enrichment (interaction score)
GGCUAGAACUAGUGGAUCCCCCGGCGCCCGGCGGCUCGAGCCCGGGUAAGUGUACAUAGUCUGCAUGCCGCCGGGCGCCAUGCCUGCAGGUCGACUCUAGAAAACAUG,binding signal,[10],2.72 log2 enrichment (interaction score)
GGCUAGAACUAGUGGAUCCCCCGGCGCCCGGCGGCUCGAGCCCGGGUAAGCGUAAAUAGUCUGCAUGCCGCCGGGCGCCAUGCCUGCAGGUCGACUCUAGAAAACAUG,binding signal,[13],6.03 log2 enrichment (interaction score)
GGCUAGAACUAGUGGAUCCCCCGGCGCCCGGCGGCUCGAGCCCGGGUAAGUGUAAAUAGUCUGCAUGCCGCCGGGCGCCAUGCCUGCAGGUCGACUCUAGAAAACAUG,binding signal,[14],3.62 log2 enrichment (interaction score)
same,binding signal,[13],4.32 log2 enrichment (interaction score)
same,binding signal,[2],1.75 log2 enrichment (interaction score)
same,binding signal,[15],2.06 log2 enrichment (interaction score)
same,binding signal,[8],5.35 log2 enrichment (interaction score)
same,binding signal,[3],2.71 log2 enrichment (interaction score)
same,binding signal,[16],2.55 log2 enrichment (interaction score)
same,binding signal,[17],1.82 log2 enrichment (interaction score)
same,binding signal,[9],2.29 log2 enrichment (interaction score)
same,binding signal,[4],1.97 log2 enrichment (interaction score)
same,binding signal,[10],2.81 log2 enrichment (interaction score)
same,binding signal,[18],3.77 log2 enrichment (interaction score)
